Laboratory results reported in PubChem BioAssay (NCI).
Values joined by “and” are separate entries in the source; they are usually repeats but may differ in a detail not shown here. Identical values can stand only once. The panel holds about 79,000 compounds, 15% with a hit somewhere; the sample as a whole holds those more often. Unmarked numbers belong to inactive results. Active and inactive are the calls of the source. Cut-off read from the data, not from the text of the source: active = growth inhibition above about 70%; inactive = the rest.

Tests used:
[1] = NCI Yeast Anticancer Drug Screen. Data for the rad50 strain (AID 155);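 note: 0% = growth of vehicle-only cultures of the same strain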; details: S. cerevisiae rad50 strain growth inhibition, stronger effect = higher value
How it was run: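 Compounds were tested on a yeast strain with an engineered DNA damage repair alteration; the reported value is growth inhibition normalised to vehicle treatment.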

[2] = NCI Yeast Anticancer Drug Screen. Data for the mec2-1 strain (AID 157); details: S. cerevisiae mec2-1 strain, stronger effect = higher value
How it was run: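 Compounds were applied to mec2-1 yeast cells. Their growth was then compared with that of vehicle-treated cultures to give growth inhibition.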

[3] = NCI Yeast Anticancer Drug Screen. Data for the sgs1 mgt1 strain (AID 161);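 note: 0% = growth of cultures given vehicle only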; details: S. cerevisiae sgs1 mgt1 strain, stronger effect = higher value
How it was run: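 This yeast growth screen uses a strain with defined DNA-repair lesions; compound-treated growth is compared with vehicle-treated growth.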

[4] = NCI Yeast Anticancer Drug Screen. Data for the cln2 rad14 strain (AID 165);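 note: 0% = growth equal to vehicle treated cultures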; details: S. cerevisiae cln2 rad14 strain, stronger effect = higher value
How it was run: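 Strain: cln2 rad14 yeast, altered in cell cycle control and DNA damage repair. Read-out: growth inhibition vs vehicle.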

[5] = NCI Yeast Anticancer Drug Screen. Data for the bub3 strain (AID 167); details: S. cerevisiae bub3 mutant strain, stronger effect = higher value
How it was run: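 Growth of a checkpoint-deficient yeast mutant is measured after compound exposure. Values represent inhibition relative to vehicle.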

[6] = NCI Yeast Anticancer Drug Screen. Data for the mlh1 rad18 strain (AID 175); details: S. cerevisiae mlh1 rad18 strain growth inhibition, stronger effect = higher value
How it was run: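 A repair-deficient yeast strain is exposed to test compound, and growth is scored relative to vehicle-treated controls.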

[7] = at 5.0 µM (retest, dose inferred, filed as 0.5)
[8] = at 50.0 µM (retest, dose inferred, filed as 5.0)

SMILES | growth inhibition [1, 7] | growth inhibition [1, 8] | growth inhibition ([1]; at 50.0 µM) | growth inhibition [2, 7] | growth inhibition [2, 8] | growth inhibition ([2]; at 50.0 µM) | growth inhibition [3, 7] | growth inhibition [3, 8] | growth inhibition ([3]; at 50.0 µM) | growth inhibition [4, 7] | growth inhibition [4, 8] | growth inhibition ([4]; at 50.0 µM) | growth inhibition [5, 7] | growth inhibition [5, 8] | growth inhibition ([5]; at 50.0 µM) | growth inhibition [6, 7] | growth inhibition [6, 8] | growth inhibition ([6]; at 50.0 µM)
O=C(CCN1CC1)NCCc1ccccc1 | -152% | 90% (active) | 96.6% (active) | -44% | 48% | 83.3% (active) | -59% | 84% (active) | 58% | -60% | 73% (active) | 83.7% (active) | -72% | 87% (active) | 67.8% | -143% | 90% (active) | 93.7% (active)
CC[N+](C)(CC)CCNC(=O)C(O)(c1ccccc1)c1ccccc1 | -8% | 40% | 92.7% (active) | -13% | 52% | 95.5% (active) | -6% | 36% | 96.5% (active) | -2% | 35% | 93.2% (active) | -5% | 23% | 95.1% (active) | -1% | 40% | 94.4% (active)
O=C(O)Cc1ccc2c(c1)OCO2.[Ag] | 99% (active) | 93% (active) | 96% (active) | 99% (active) | 95% (active) | 97% (active) | 99% (active) | 94% (active) | 96.6% (active) | 99% (active) | 94% (active) | 90.2% (active) | 99% (active) | 93% (active) | 93.3% (active) | 99% (active) | 93% (active) | 94.4% (active)
Oc1c(Cl)c(Cl)c(Cl)c(Cl)c1Cl (tested in a mixture with another compound) | 56% and 41% and 27% | 99% (active) | 99.2% (active) and 99% (active) and 98.8% (active) | 28% and 24% and -7% | 99% (active) and 100% (active) | 99.4% (active) and 99.2% (active) and 99.7% (active) | 58% and 44% and 23% | 99% (active) | 99.4% (active) and 99.3% (active) and 99.2% (active) | 42% and 28% and 16% | 99% (active) and 98% (active) | 97.2% (active) and 99.2% (active) and 98.5% (active) | 30% and 29% and 1% | 99% (active) | 99.5% (active) and 99.3% (active) | 56% and 46% and 23% | 99% (active) | 99.2% (active) and 99% (active)
CCOC(=O)C(/N=N\c1nn[nH]n1)/N=N/c1ncn[nH]1 (configuration not stated) | -7% | -8% | 97.7% (active) | -28% | -6% | 99.5% (active) | -6% | -1% | 73.2% (active) | -2% | -10% | 93.2% (active) | -6% | -3% | 98.8% (active) | -7% | -5% | 99.2% (active)
CCOc1cc(/C=C/[N+](=O)[O-])ccc1O | -112% | 93% (active) | 77.2% (active) | -44% | 73% (active) | 65.8% | -46% | 95% (active) | 77.7% (active) | -52% | 75% (active) | 55% | -60% | 90% (active) | 43.4% | -93% | 94% (active) | 96.6% (active)
[Ni+2].[SH2+]C([SH2+])=Nc1ccccc1.[SH2+]C([SH2+])=Nc1ccccc1.c1ccc(C[P+](c2ccccc2)(c2ccccc2)c2ccccc2)cc1 | 14% | 91% (active) | 97.9% (active) | 26% | 88% (active) | 98% (active) | 21% | 91% (active) | 97.8% (active) | -6% | 87% (active) | 90.8% (active) | 8% | 85% (active) | 95.3% (active) | 40% | 98% (active) | 98.5% (active)
CC1=CC2OC3CC4OC(=O)/C=C/C=C/C(=O)OCCC(C)C(O)C(=O)OCC2(CC1O)C4(C)C31CO1 (configuration not stated) | 96% (active) | 98% (active) | 92.3% (active) | 96% (active) | 98% (active) | 93.1% (active) | 98% (active) | 99% (active) | 93.2% (active) | 97% (active) | 98% (active) | 91.7% (active) | 96% (active) | 98% (active) | 91.7% (active) | 96% (active) | 97% (active) | 91.5% (active)
Cc1ccccc1C[As](C)(=O)O | -157% | -140% | 9.95% | -50% | -47% | 2.45% | -64% | -58% | 0.1% | -62% | -58% | 14.8% | -76% | -76% | 0.25% | -147% | -104% | 0.35%
